Reference: PubChem BioAssay (NCATS)
Results filed as inconclusive are left out. Where a call stands in place of a potency, no number is given. Calls of active or inactive are those of the source. Calls come from the whole dose curve; as a rule, active = well fitted activation curve with a large enough effect; inconclusive = small, poorly fitted or top-dose-only effect; inactive = flat fitted curve, though single readings scatter.

Test: Primary redox qHTS assay for identification of artifact compounds. (AID 1845223)
Conditions: Amplex Red/HRP redox cycling with DTT, fluorescence; series mostly up to 53.8 µM
In short: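 Redox-cycling detection via DTT (250 uM final) oxidation coupled to Amplex Red (25 uM)/HRP (250 mU/mL) in HBSS. 15 min preincubation plus 30 min after DTT, room temperature. Ex/Em 525/598 nm; 4-parameter Hill fit against DMSO and 10 uM DA3003.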

Q: For `COC(=O)Cn1nc(-c2cccc(OC)c2)c2ccccc21`, which Potency is on record?
A: Its Potency is “inactive”.

Q: With `CC1OC(O[C@@H]2[C@H](O)[C@@H](OC3OC(CO)C(O)C(O)C3O)[C@H](OC(=O)[C@]34CCC(C)(C)C[C@H]3C3=CCC5[C@@]6(C)CC[C@H](O[C@@H]7O[C@H](C(=O)O)[C@@H](O)[C@H](O[C@@H]8OC[C@@H](O)[C@H](O)[C@H]8O)[C@H]7O[C@@H]7O[C@H](CO)[C@H](O)[C@H](O)[C@H]7O)[C@@](C)(C=O)C6CC[C@@]5(C)[C@]3(C)C[C@H]4O)O[C@@H]2C)C(O)C(O)C1OC1OCC(O)C(O)C1O` (stereo partly drawn) as the molecule, how does the redox activity (% of DA3003) read?
A: The redox activity (% of DA3003) was -1.5% [at 6.41 µM] (inactive).

Q: Which Potency does the source give for `C[C@]1(C2CCCC2)Cc2cc(OCC(=O)O)c(Cl)c(Cl)c2C1=O` here?
A: Its Potency is “inactive”.

Q: Which Potency does the source give for `O=C(O[C@H]1[C@H](Oc2ccc(O)cc2CO)O[C@H](CO)[C@@H](O)[C@@H]1O)c1ccccc1` here?
A: Its Potency is “inactive”.

Q: Which Potency does the source give for `CCC(C)C(=O)OC[C@H]1O[C@H](O[C@H]2O[C@H](CO)[C@@H](O)[C@H](O)[C@H]2O)[C@H](O)[C@@H](O)[C@@H]1O` (stereo partly drawn) here?
A: Its Potency is “inactive”.

Q: With `COc1ccc(C2OCC3C(c4cc(OC)c5c(c4)OCO5)OCC23)cc1OC` (stereo not drawn) as the molecule, how does the Potency read?
A: Its Potency is “inactive”.

Q: Which Potency does the source give for `CC(C)C1(O)NC(=O)C(CC2(O)c3ccccc3N3C(=O)C(C)(C)NC32)n2c1nc1ccccc1c2=O` (stereo not drawn) here?
A: Its Potency is “inactive”.

Q: With `CC(O)C/C=C/C=C/C(=O)OC1C=C2COC(=O)C2(O)C2(C)CCCC(C)(C)C12` (stereo not drawn) as the molecule, how does the Potency read?
A: The Potency was “inactive”.

Q: Which Potency does the source give for `CSCC1OC(n2cnc3c(=O)[nH]cnc32)C(O)C1O` (stereo not drawn) here?
A: Its Potency is “inactive”.

Q: With `COc1cc(/C=C/C(=O)OC[C@H]2O[C@@H](OC3OC=C(C(=O)O)C4C(O)CC(C)(O)C34)[C@H](O)[C@@H](O)[C@@H]2O)cc(OC)c1O` (stereo partly drawn) as the molecule, how does the Potency read?
A: Its Potency is “inactive”.

Q: Which Potency does the source give for `NC(=O)c1ccc(F)c2c1C[C@@H](N(C1CCC1)C1CCC1)CO2` here?
A: Its Potency is “inactive”.

Q: With `CC1(C)CC=C(C#Cc2ccccc2)c2cc(/C=C/c3ccc(C(=O)O)cc3)ccc21` as the molecule, how does the Potency read?
A: Its Potency is “inactive”.

Q: With `CC(C)CC(=O)O[C@@H]1O[C@H](CO)[C@@H](O[C@H]2O[C@H](C)[C@@H](N[C@H]3C=C(CO)[C@@H](O[C@H]4O[C@H](CO)[C@@H](O[C@H]5O[C@H](CO)[C@@H](O[C@H]6O[C@H](CO)[C@@H](O)[C@H](O)[C@H]6O)[C@H](O)[C@H]5O)[C@H](O)[C@H]4O)[C@H](O)[C@H]3O)[C@H](O)[C@H]2O)[C@H](O)[C@H]1O` as the molecule, how does the redox activity (% of DA3003) read?
A: The redox activity (% of DA3003) was 4.39% [at 11.5 µM] (inactive).

Q: For `COC(=O)C1=C[C@@H](O)[C@@H](O)[C@H](O[C@@H]2O[C@H](CO)[C@@H](O)[C@H](O)[C@H]2OC(=O)/C=C/c2ccccc2)C1`, which Potency is on record?
A: Its Potency is “inactive”.

Q: Which Potency does the source give for `C[C@@H]1CC2OC(=O)C3=C2C(CCC3O)[C@@]12C[C@@H](c1ccoc1)OC2=O` (stereo partly drawn) here?
A: The Potency was “inactive”.

Q: For `C[C@@H]1O[C@@H](O[C@H]2[C@@H]3C=CO[C@@H](O[C@@H]4O[C@H](CO)[C@@H](O)[C@H](O)[C@H]4O)[C@@H]3[C@@]3(CO)O[C@@H]23)[C@H](OC(=O)/C=C/c2ccc(O)cc2)[C@H](O)[C@H]1O`, which Potency is on record?
A: Its Potency is “inactive”.

Q: For `C=Cc1ccc(O[C@@H]2O[C@H](CO[C@@H]3O[C@@H](C)[C@H](O)[C@@H](O)[C@H]3O)[C@@H](O)[C@H](O)[C@H]2O)cc1`, which Potency is on record?
A: Its Potency is “inactive”.

Q: For `NC1(c2ccc(NC(=O)c3ccnc(-c4cc(C(=O)O)ccn4)c3)cc2)CC1`, which Potency is on record?
A: The Potency was “inactive”.

Q: With `CCC1=C(C)C(=O)C(C)CC12C(=O)CCC2C(=O)O` (stereo not drawn) as the molecule, how does the Potency read?
A: Its Potency is “inactive”.

Q: Which Potency does the source give for `Cc1c(O)cc2c(c1O)COC1(O)CCCOC21` (stereo not drawn) here?
A: The Potency was “inactive”.

Q: For `COc1cc(OC)cc(-c2ccc3c(-c4ccc(F)cc4)[nH]nc3n2)c1`, which Potency is on record?
A: The Potency was “inactive”.

Q: Which Potency does the source give for `COc1cc(/C=C/C(=O)O[C@H]2C[C@@H]3C(C(=O)O)=CO[C@@H](O[C@@H]4O[C@H](CO)[C@@H](O)[C@H](O)[C@H]4O)[C@@H]3[C@H]2C)ccc1O` here?
A: The Potency was “inactive”.

Q: Which Potency does the source give for `COc1ccc2[nH]c(S(=O)Cc3ncc(C)c(OC)c3C)nc2c1` (stereo not drawn) here?
A: Its Potency is “inactive”.
